Screening results: PubChem, National Center for Advancing Translational Sciences (NCATS)
Most compounds without a hit are left out; they make up all but 1.9% or so of the library.
PINK1 expr mod = changes PINK1 expression. hit rate 0.2% among 410,000. Potency, µM (series often up to 76.6 µM), without a hit: top-dose activation (PINK1 increase), usual class: activators. PINK1 immunofluorescence, high-content cytometry, 24 h; active means well fitted activation curve with a large enough effect; inconclusive means small, poorly fitted or top-dose-only effect; cell line not stated here; further: potency means the concentration at half of the fitted maximal effect; % of control where 0% means no effect; nearly all actives have a fitted effect of over 65% in size
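Fluorescence from anti-PINK1 antibody, together with nuclear and cell stains, was scanned on a laser-scanning cytometer. Before staining, stable-line cells were incubated 24 hours with compounds at 5 concentrations; primary antibody 12 h at 10 degrees C.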
CXXC DNA block = MLL CXXC-DNA interaction inhibition; Q03164; MLL-CXXC / FITC-HOXA9 DNA fluorescence polarization; Potency, µM (doses to about 115 µM), for inactives: at the top dose activity change, negative = inhibition, usual class: inhibitors; hit rate 0.037% among 290,000; AID 2662; active means well fitted inhibition curve with a large enough effect in the polarisation, with a control signal flat, not every such curve was filed as active; inconclusive means small, poorly fitted or top-dose-only effect, or effect the other way, or a change in a side signal; inactive means no such curve, though single readings can be large or run the other way; the % refers to the polarisation; further: potency means the concentration at half of the fitted maximal effect
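Purified MLL-CXXC (added from a 7 uM solution) was preincubated 5 min at ambient with pinned compounds in 50 mM Tris-HCl pH 7.5, 50 mM NaCl, 1 mM DTT, 0.05% BSA. Fluorescein-labeled HOX-A9 DNA (50 nM solution) followed, 30 min, then polarization read.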
Menin MLL FP TR = displaces Texas Red mutant MLL peptide from human menin. hit rate 0.23% among 270,000. Menin + Texas Red MLL mutant peptide, fluorescence polarization. Potency, µM (titrated, usually from 61.6 µM), inactives show top-dose FP activity change, negative = inhibition, actives largely listed as inhibitors. O00255. AID 1768; active means well fitted inhibition curve with a large enough effect in the polarisation, with a control signal flat, not every such curve was filed as active; inconclusive means small, poorly fitted or top-dose-only effect, or effect the other way, or a change in a side signal; inactive means no such curve, though single readings can be large or run the other way; the % refers to the polarisation; further: potency means the concentration at half of the fitted maximal effect; % of control where 0% means no effect
Target sequence (O00255 whole entry, looked up): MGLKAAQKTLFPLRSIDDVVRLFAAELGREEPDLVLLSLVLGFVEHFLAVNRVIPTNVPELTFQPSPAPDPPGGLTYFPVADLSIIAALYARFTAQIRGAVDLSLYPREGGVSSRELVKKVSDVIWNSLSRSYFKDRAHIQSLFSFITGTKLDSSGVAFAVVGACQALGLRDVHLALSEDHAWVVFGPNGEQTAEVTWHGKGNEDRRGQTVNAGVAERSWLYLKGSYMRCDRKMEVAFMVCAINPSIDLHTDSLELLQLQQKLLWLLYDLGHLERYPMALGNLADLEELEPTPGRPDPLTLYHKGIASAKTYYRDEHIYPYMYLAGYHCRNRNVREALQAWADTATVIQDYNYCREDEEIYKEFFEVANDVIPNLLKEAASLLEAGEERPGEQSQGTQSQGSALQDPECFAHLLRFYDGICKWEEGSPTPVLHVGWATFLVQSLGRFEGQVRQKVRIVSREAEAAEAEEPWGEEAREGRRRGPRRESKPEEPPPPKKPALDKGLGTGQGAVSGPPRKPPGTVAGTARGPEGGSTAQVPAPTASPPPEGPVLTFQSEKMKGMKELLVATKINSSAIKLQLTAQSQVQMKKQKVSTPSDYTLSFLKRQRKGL
Epigenetic reg = derepresses silenced GFP reporter in murine cells; hit rate 0.2% among 280,000; Potency, µM (top dose mostly 53.9 µM), inactives show top-dose GFP activation, usual class: activators; murine LDR cells, GFP reporter derepression, 30 h; active means well fitted activation curve with a large enough effect; inconclusive means small, poorly fitted or top-dose-only effect; further: potency means the concentration at half of the fitted maximal effect; % of control where 0% means no effect; nearly all actives have a fitted effect of over 60% in size
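In this reporter-derepression format, murine cells bearing a silenced integrated CMV-GFP locus incubate with test compound (30 h, 37 C), then are washed and imaged; fluorescent objects of 20–120 um count as induced cells.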
ClpP mod = qHTS Assay for Activators of ClpP; ATP-dependent Clp protease proteolytic subunit (Bacillus subtilis (strain 168)), P80244; purified B. subtilis ClpP, FRET peptide cleavage, 20 min; Potency, µM (titrated, usually from 57.5 µM), inactives show at the highest dose activity change, negative = active; hit rate 1.9% among 340,000; AID 651965, 2013; active means well fitted falling curve with a large enough effect; inconclusive means small, poorly fitted or top-dose-only effect; inactive means no such curve, though single readings can be large or run the other way; further: potency means the concentration at half of the fitted maximal effect; the source files actives as falling curves though it sought activators and does not explain the sign; nearly all actives have a fitted effect of over 65% in size
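Purified B. subtilis ClpP, 10 microg/mL final in Tris/HCl pH8 with KCl, BSA, glycerol and Tween-20, cleaved an Abz/nitrotyrosine-quenched decapeptide. Fluorescence (ex 320, em 430) was read at 0 and 20 min at room temperature. Delta was normalized to 5.8 microM ADEP and DMSO/no-enzyme controls.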
Menin MLL FP FL = displaces fluorescein MLL peptide from human menin | Fluorescence polarization, fluorescein-MLL peptide displacement from menin | FP activity change, % at 61.4 µM | 290,000 tested, under 10 active; active means well fitted curve in the direction sought with a large enough effect in the polarisation, not every such curve was filed as active; inconclusive means small, poorly fitted or top-dose-only effect, or effect the other way, or a change in a side signal; inactive means no such curve, though single readings can be large or run the other way; the % refers to the polarisation; further: % of control where 0% means no effect
* = called active by the depositor; ? = inconclusive; . = not tested or not shown; ! = not confirmed by another sample; [ ] = remark or other dose.

SMILES	PINK1 expr mod	CXXC DNA block	Menin MLL FP TR	Epigenetic reg	ClpP mod	Menin MLL FP FL
CCOC(=O)c1c(-c2ccccc2)csc1NC(=O)c1nn(CC)cc1Br	.	2%	35%	-1%	32µM*	3
COc1cc2nc(N3CCCN(C)CC3)nc(OC3CCN(C)CC3)c2cc1OC	-1%	.	.	.	4%	.
O=C(CC(Cl)(Cl)Cl)N1CCN(/[N+]([O-])=N/Oc2ccc([N+](=O)[O-])cc2[N+](=O)[O-])CC1	0%	.	.	.	.	.
Cc1c(Cl)cccc1NC(=O)C(C)n1c(=O)cc(-c2ccccc2)c2c(C)nn(C)c21 (stereo unspecified)	1%	.	.	3%	77%	.
CC(C)n1ncc2c(C(=O)NCCc3ccc(F)cc3)cc(C3CC3)nc21	?	.	.	.	32µM*	.
COC(=O)C1CCN(Cc2ccc3c(c2)CN(C(=O)c2ccc(-n4cnnn4)cc2)CCO3)CC1	0%	.	.	.	.	.
COc1ccccc1-c1sc2ccccc2c1-c1ccccc1OC	2%	.	.	.	?	.
CCCc1nc2sc(C(=O)OCC)c(N)c2c2c1COC(C)(C)C2	2%	2%	10%	-4%	259%	-2
O=C(Nc1ccc(O)c(-c2nc3ccccc3s2)c1)c1cccs1	16%	-8%	?	0%	28µM*	1
O=C(Cn1nc2ccccc2n1)N1CCOc2ccc(CN3CCc4sccc4C3)cc2C1	-1%	.	.	.	.	.
FC(F)(F)c1nnc2sc(-c3ccncc3)nn12	-2%	-14%	4%	2%	0%	6
COc1ccccc1C1CN(CC(=O)N2CCC(N3CCOCC3)CC2)Cc2ccccc2O1 (stereo unspecified)	-1%	.	.	.	.	.
CCN(CC)S(=O)(=O)c1cc(NC(=O)COC(=O)c2c(C)noc2C)ccc1C	1%	.	.	.	-2%	.
CC1CCCCN1C(=O)COC(=O)C1CCN(S(=O)(=O)c2c(Cl)cccc2Cl)CC1 (stereo unspecified)	1%	17%	.	.	16µM*	.
Fc1ccc(CCNc2ncnc3nc[nH]c23)cc1	0%	.	.	.	-1%	.
CN(C)CCCN=Cc1c(O)n(Cc2ccccc2)c(=O)c2ccccc12	1%	-1%	.	-1%	25µM*	0
Cn1c(=O)c2c(nc(NCc3cccnc3)n2Cc2ccc(Cl)cc2)n(C)c1=O	-1%	-7%	0%	-3%	3.2µM*	2
Cc1cnc(C)c(-c2cccc3c2OC(CNC(=O)/C=C/c2ccncc2)C3)n1 (stereo unspecified)	0%	.	.	.	.	.
COc1ccc(S(=O)(=O)N2CCN(C(=O)COc3ccc4c(C)cc(=O)oc4c3)CC2)cc1	0%	7%	3%	-4%	22µM*	2
O=C(c1ccc(S(=O)(=O)N2CCCC2)cc1)N1CCC(CN2C(=O)c3cccc4cccc(c34)C2=O)CC1	2%	-3%	.	0%	.	1
CCn1c2ccccc2c2cc(CN3CCOc4ccc(C(O)c5cccnc5)cc4C3)ccc21 (stereo unspecified)	1%	.	.	.	.	.
CN1CCN(c2nc(-c3cccnc3)nc3ccccc23)CC1	26%[38.3 µM]	0%	-6%	-7%	25µM*	2
Cc1nc(N)c(C#N)c(-c2ccccc2Cl)c1C	-1%	2%	6%	-3%	?	-1
CCOc1ccccc1CNC(=O)c1cc(-c2ccc(Cl)s2)nc2ccccc12	6%	.	.	-1%	28µM*	.
O=C(O)c1ccccc1NS(=O)(=O)c1ccc2c(c1)OCCO2	2%	4%	15%	-8%	.	0
SMILES	PINK1 expr mod	CXXC DNA block	Menin MLL FP TR	Epigenetic reg	ClpP mod	Menin MLL FP FL
O=[N+]([O-])c1ccc(-c2cn3nc(-c4ccccc4)c(-c4ccccc4)nc3n2)cc1	2%	?	.	-1%	.	?
CCOc1ccc(-c2cc(C(=O)N3CCN(C)CC3)c3ccccc3n2)cc1	3%[38.3 µM]	0%	4%	-1%	28µM*	3
COc1ccc(-c2nn(-c3ccccc3)cc2/C=N/NC(=O)c2ccc(Br)o2)cc1	-1%	29%	?	2%	32µM*	5
O=C(CCN1CCN(C(c2ccccc2)c2ccccc2)CC1)N/N=C/c1ccc(O)cc1O	3%	26%	4%	-1%	-4%	0
C/C(=N/NC(=O)CNC(=O)/C=C/c1ccco1)c1ccc(Cl)cc1	11%	-1%	?	1%	28µM*	21
CCn1cc(/C=C/c2cc[n+](C)cc2)c2ccccc21	28µM*	?	?	.	3%	?
CCN1CCN(C(c2cc3cc4c(cc3[nH]c2=O)OCO4)c2nnnn2C(C)(C)CC)CC1 (stereo unspecified)	-2%[38.3 µM]	-5%	2%	-1%	-24%	6
CCCCn1c(=O)nc2n(-c3ccccc3C)c3ccccc3cc-2c1=O	4%	0%	-3%	-2%	18µM*	0
C=C(C)COc1ccc(-c2nc(N)ncc2Oc2ccccc2OC)c(O)c1	2%	-2%	?	8%	-1%	3
N#CC(C#N)=C1SC(=Nc2ccccc2)C(=Nc2ccccc2)N1c1ccccc1	32µM*	.	.	.	8%	.
Cc1cc(C(=O)Nc2cccc(-c3nc(CNC(=O)c4ccc[n+]([O-])c4)c(C)o3)c2)c(C)o1	0%	.	.	.	.	.
COc1cccc(-c2cc3c(c(OC)c2)OCCN(S(=O)(=O)c2ccccc2OC(F)(F)F)C3)n1	0%	.	.	.	.	.
COC(=O)CCC(=O)Nc1sc2c(c1C#N)CCCC2	10%	9%	-1%	-3%	28µM*	3
CC(C)CN1C(=O)c2ccc(NC(=O)c3cccs3)cc2C1=O	6%[38.3 µM]	9%	?	10%	28µM*	5
NNC(=O)CSc1cccc2cccnc12	5%	2%	-8%	-14%	?	-3
N=c1c(S(=O)(=O)c2ccc(Cl)cc2)cc2c(=O)n3ccccc3nc2n1Cc1cccnc1	40µM*	?	.	.	-8%	.
COc1cc(CN2CCC3(CCC(CNC(=O)c4cc(C)nn4C)O3)CC2)ccc1F (stereo unspecified)	0%	.	.	.	.	.
COc1cc2c(cc1NS(=O)(=O)N1CCCC1)oc1ccccc12	7%[38.3 µM]	6%	.	-1%	25µM*	0
COc1ccc(/C=C(/C#N)C(=O)Nc2cc(C)ccc2C)cc1C(=O)O	2%	-4%	9%	-1%	25µM*	0
Oc1ccccc1C=NCc1ccccc1	.	-5%	-12%	.	.	-5
Cc1ccc(NC(=O)c2ccccc2NS(=O)(=O)c2ccc(F)cc2)cc1S(=O)(=O)N1CCCCC1	11µM*	5%	?	-2%	32µM*	9
CC1(C(=O)Nc2cccc3cccnc23)CCN1Cc1cccc2c1OCO2 (stereo unspecified)	-1%	.	.	.	32µM*	.
